# High-throughput results from PubChem.
# Compounds with a hit are over-represented: about 2.1% of the library has one in this group of screens.
# ROS inducer: ROS inducers in U2OS cancer cells, primary screen, cell-based, H2DCF-DA fluorescence; 2% of 46,000 active; AID 624156, 2012; U2OS ROS induction; ROS induction (% of piperlongumine), % at 10 µM; in the data active means ROS induction above about 79%, passing the limit was not always enough;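 further: 0% = DMSO vehicle median and 100% = reference compound median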
# YB-1 expr inh: inhibitors of YB-1 gene expression, primary screen, cell-based, fluorescence; delta delta Cp (YB-1 minus CDIP) (test concentration not listed); 0.37% of 30,000 active; U2OS, qRT-PCR YB-1 vs CDIP delta delta Cp, 16 h; stronger effect = higher value; zero = DMSO, each unit about twofold; AID 434959, 2010;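 active means delta delta Cp rounded down to an integer at or above 3, about 3 SD of DMSO wells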;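 further: higher means less YB-1 transcript or more CDIP transcript relative to DMSO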
# An asterisk follows results filed as active; / = not tested or not shown.
SMILES,ROS inducer,YB-1 expr inh
NC(N)=Nc1nc2ccccc2s1,-11.2,/
Cc1ccc(S(=O)(=O)Nc2ccc3c(c2)C(=O)N([C@@H](C)CO)C[C@H](C)[C@@H](CN(C)C(=O)Nc2ccccc2)O3)cc1,109.4*,-0.423
O=C1/C(=C/c2c[nH]c3ccccc23)CSc2ccccc21,48.2,0.255
COC(=O)c1ccccc1NC(=O)COc1ccc(C)c(C)c1,0.5,/
COc1ccc(S(=O)(=O)N2CCOCC2)cc1C(=O)Nc1ccc(S(=O)(=O)C(F)F)cc1,10.8,/
CCOc1ccccc1C(=O)N(CC#N)CC#N,-16.4,/
C[C@@H]1CN([C@@H](C)CO)C(=O)Cc2cc(NS(C)(=O)=O)ccc2O[C@@H]1CN(C)Cc1ccc(Cl)c(Cl)c1,104.5*,-0.195
C[C@H](CO)N1C[C@H](C)[C@H](CN(C)C(=O)Nc2ccc(C(F)(F)F)cc2)Oc2ccc(NC(=O)Nc3cccc4ccccc34)cc2CC1=O,2.3,0.0885
C[C@@H]1CN([C@@H](C)CO)C(=O)Cc2cc(NC(=O)Cn3cnnn3)ccc2O[C@@H]1CN(C)Cc1ccncc1,0.5,0.132
CCCNC(=O)[C@@]1(Sc2ccc(C)cc2)CC(=O)N(C2CCCCC2)[C@@H]1c1ccc(CO)cc1I,161.7*,0.246
COCCOC(=O)N1C(=O)[C@@]2(c3cc(C#CCC(C(=O)OC)C(=O)OC)ccc31)[C@H](c1ccc(O)cc1)N1[C@H](c3ccccc3)[C@H](c3ccccc3)OC(=O)[C@H]1[C@@H]2C(=O)N1CCc2cc(OC)c(OC)cc2C1,41.2,-0.112
Cc1cc(=O)oc(C)c1C(=O)Nc1ccccc1C(=O)N1CCCCC1,-3.0,/
COC(=O)C(CC#Cc1ccc2c(c1)[C@]1(C(=O)N2)[C@H](c2ccc(OCCO)cc2)N2[C@H](c3ccccc3)[C@H](c3ccccc3)OC(=O)[C@H]2[C@@H]1C(=O)N1CCN(c2ncccn2)CC1)C(=O)OC,54.0,-0.167
C[C@@H]1CCCCO[C@@H](CN(C)C(=O)Nc2ccc(C(F)(F)F)cc2)[C@@H](C)CN([C@H](C)CO)C(=O)c2cc(NS(=O)(=O)c3ccccc3)ccc2O1,101.7*,-0.206
CCOC(=O)c1c(CN(CC)CC)oc2ccc(OC)cc12,36.6,0.148
C=CCc1c(C)c(C#N)c2nc3ccccc3n2c1NCCc1ccc(OC)c(OC)c1,133.0*,/
COc1ccc(CCNC(=O)[C@@]2(Sc3ccc(C)cc3)CC(=O)N(C3CCCCC3)[C@@H]2c2ccc(CO)cc2I)cc1,160.0*,-0.109
Cc1cc(C(=O)Nc2cccc3c2O[C@H](CN(C)Cc2ccc(Oc4ccccc4)cc2)[C@H](C)CN([C@H](C)CO)C3=O)n(C)n1,18.1,0.2
CC1CCCCN1S(=O)(=O)c1ccc(C(=O)Nc2cccc(-c3nc4ccccc4[nH]3)c2)cc1 (stereo unspecified),203.9*,/
Cc1c2cnn(CC(=O)O)c(=O)c2c(C)n1Cc1ccccc1F,-7.5,/
C[C@@H]1CN([C@H](C)CO)C(=O)Cc2cc(NC(=O)Nc3ccc4c(c3)OCO4)ccc2O[C@H]1CN(C)CC1CC1,127.8*,-0.14
CCN(CC)S(=O)(=O)c1cc(-c2nnc(-c3ccc(C)cc3)o2)ccc1C,33.0,/
CC(C)(C)C1CCC2(CC1)C(C#N)C2(C#N)C(=O)c1ccccc1 (stereo unspecified),159.4*,0.0583
O=C(NCc1ccccn1)/C(=C/c1ccccc1Cl)c1ccccc1,-19.4,/
COC(=O)c1ccc(CSc2nc3ccncc3[nH]2)cc1,-3.6,/
SMILES,ROS inducer,YB-1 expr inh
CC1CCc2c(sc3ncnc(NCCCOC(C)C)c23)C1 (stereo unspecified),62.1,/
Clc1ccc(-c2csc3ncnc(NCCN4CCOCC4)c23)cc1,139.4*,/
C[C@@H]1CN([C@H](C)CO)C(=O)Cc2cc(NS(=O)(=O)c3cn(C)cn3)ccc2O[C@H]1CN(C)C(=O)Nc1cccc2ccccc12,7.7,0.0579
Cc1ccsc1/C=N\NC(=O)CCCCCC(=O)NO,-7.8,-0.166
COC(=O)c1cccc(C(=O)Nc2ccc(F)cc2)n1,6.2,0.437
C[C@@H]1CN([C@H](C)CO)C(=O)Cc2cc(NS(=O)(=O)c3ccccc3)ccc2O[C@H]1CN(C)S(=O)(=O)c1ccccc1,1.2,5.14*
O=C(CSc1ccc(-c2ccncc2)nn1)NC1CCCC1,-6.2,/
CCC1=NC(C(F)(F)F)(C(F)(F)F)C2=C(CC(C)(C)CC2=O)N1Cc1ccccc1,120.4*,-0.909
COc1ccc(/C=C2\Sc3ccccc3NC2=O)cc1,5.9,/
